Screens from PubChem.
GALK inh = inhibits human galactokinase | P51570 | recombinant GALK, Kinase-Glo ATP luminescence, 1 h | Potency, µM (highest dose often 57.5 µM), for the others: at the highest dose activity, negative = inhibition, hits mostly inhibitors | 44,000 tested, under 10 active | AID 1347072;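 also: plate controls were full GALK reaction for no effect and reaction lacking GALK for full effect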
Target sequence (P51570 whole entry, looked up): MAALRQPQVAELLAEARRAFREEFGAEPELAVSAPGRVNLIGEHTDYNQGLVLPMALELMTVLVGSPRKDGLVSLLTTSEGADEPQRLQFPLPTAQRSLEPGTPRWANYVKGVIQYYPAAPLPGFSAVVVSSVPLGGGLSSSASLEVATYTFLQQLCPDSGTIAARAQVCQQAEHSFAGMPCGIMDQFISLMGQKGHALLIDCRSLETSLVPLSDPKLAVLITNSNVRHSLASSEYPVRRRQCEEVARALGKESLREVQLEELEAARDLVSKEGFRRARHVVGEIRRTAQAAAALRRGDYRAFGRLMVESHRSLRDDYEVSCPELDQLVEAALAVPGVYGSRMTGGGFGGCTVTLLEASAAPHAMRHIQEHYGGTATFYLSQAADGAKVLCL
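5 nM GALK with 35 µM ATP and 100 µM galactose in HEPES pH 8.0, MgCl2, NaCl, DTT, BSA; 1 h RT reaction, remaining ATP detected by Kinase-Glo Plus luminescence after 10 min; qHTS concentration series.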
GPR32 ag = agonists of human resolvin D1 receptor DRV1 (GPR32). actives 2.5% (n = 48,000). O75388. activation, % at 76.9 µM. AID 1346428. CHO-K1 GPR32 beta-arrestin PathHunter luminescence, 90 min; zero percent set by DMSO-only wells;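 active = activation of at least 60% and not above a set upper limit, about 1 call in 100 departs from these limits; inconclusive = activation of 40% to 60%, or above that upper limit; inactive = activation under 40%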; also: 0% is about no effect
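CHO-K1 cells stably expressing ProLink-tagged GPR32 and Enzyme Activator-tagged beta-arrestin were seeded at 2,500 cells/well overnight, exposed to compounds for 90 min at 37 °C, then read by beta-Gal complementation chemiluminescence after 1 h detection reagent.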
HTT-AS act = activates huntingtin-antisense promoter activity; HEK293 HTT-AS promoter firefly luciferase reporter, 24 h; response scale: percent change from vehicle, -100% = no light; actives 0.24% (n = 48,000); Potency, µM (series often up to 57.5 µM), inactives show top-dose activity change, positive = activation, most hits filed as activators; also: potency is read from the fitted curve at half-maximal effect; nearly all actives have a fitted effect of over 55% in size
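Firefly luciferase signal from promoter-reporter HEK293 cells was scaled between vehicle (0%) and zero RLU (-100%). Compounds were tested at final concentrations of up to 57.5 uM over 24 h at 37 degrees C. PTC124 at 50 uM final served as control inhibitor.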
PTAP-TSG101 blk = blocks PTAP binding to human TSG101, validation; Fluorescence polarization, FITC-PTAP peptide/Tsg101, 20 min; Q99816; 44,000 tested, under 10 active; AID 1347069; Potency, µM (top dose mostly 115 µM), hits mostly inhibitors; also: potency is read from the fitted curve at half-maximal effect; 0% is about no effect
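Fluorescence polarization binding of Tsg101 binding domain (10 uM final) to FITC-labeled PTAP-motif peptide (50 nM final) in HEPES pH 7.5/NaCl/Tween 20/EDTA/TCEP buffer; 20 min at r.t. Actives by curve class, <25 µM, efficacy <60% inhibition.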
B2AR arrestin ag = agonists recruiting beta-arrestin to human beta2-adrenergic receptor; HTLA Tango cells, beta-arrestin recruitment, luciferase luminescence, 18 h; Potency, µM (titrated, usually from 46.1 µM), usual class: activators; 44,000 tested, under 10 active; AID 1347077;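 also: potency is read from the fitted curve at half-maximal effect; 0% = DMSO and full agonism = EC100 isoproterenol or metaproterenol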
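Tango cells expressing recombinant beta2-AR and beta-arrestin were treated with compounds (up to 46 microM titration) in DMEM with 1% FBS for 18 hr at 37 degrees C. Beta-arrestin recruitment drove tTA-dependent luciferase, read by luminescence; curves were fitted and classed.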
HTT prom inh = inhibits huntingtin promoter activity | HEK293 HTT promoter firefly luciferase reporter, 24 h | Potency, µM (top dose mostly 57.5 µM), for the others: at the highest dose activity change, negative = inhibition, usual class: inhibitors | actives 0.93% (n = 48,000) | AID 1508623; also: potency is read from the fitted curve at half-maximal effect; nearly all actives have a fitted effect of over 50% in size
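HEK293 cells carrying firefly luciferase reporters were seeded at 2,500 per well in Opti-MEM and cultured for 24 h. They were then treated with compounds at up to 57.5 uM final for 24 h at 37 degrees C before Dual-Glo luminescence readout.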
Active calls of the source: *; i = inactive; ? = inconclusive; . = no result shown; ! = not confirmed by another sample; [ ] = remark or other dose. Rows were chosen to be rich in hits. Some 3.6% of all compounds tested hit in one or more screens of this group. Unless noted, calls follow the shape of the dose curve; as a rule, active = well fitted curve in the direction sought with a large enough effect; inconclusive = small, poorly fitted or top-dose-only effect, or another doubt; inactive = no such curve, though single readings can be large; an effect the other way counts as inactive or inconclusive.

SMILES	GALK inh	GPR32 ag	HTT-AS act	PTAP-TSG101 blk	B2AR arrestin ag	HTT prom inh
COc1cc(N2CCN(C)CC2)ccc1Nc1nc(N)c(C(=O)c2c(Cl)cccc2Cl)s1	.	.	-7%	.	.	-12%
CC(=O)N1c2ccc(S(=O)(=O)NCC3CCC(C(=O)Nc4cccc(F)c4)CC3)cc2CC1C (stereo not given)	?	64*	-52%	i	i	?
COc1ccc(NS(=O)(=O)c2ccc(-n3cccn3)cc2)cc1OC	0%	14	-90%	i	i	7.9µM*
Cc1cccc(C)c1NC(=O)CN(C)S(=O)(=O)c1ccc2[nH]c3c(c2c1)CCCC3	1%	62*	-38%	i	i	-23%
CCS(=O)(=O)N1CC(CC#N)(n2cc(-c3ncnc4[nH]ccc34)cn2)C1	.	.	?	.	.	34%
O=C(CSc1nnc(-c2ccccc2F)o1)Nc1ccccc1Cl	2%	-10	2.2µM*	i	i	43%
COc1ccc(-c2noc(-c3cccnc3NCc3ccco3)n2)cc1	4%	-9	11µM*	i	i	70%
O=C(Nc1ccc(-c2cn3cccnc3n2)cc1)c1cc(Br)ccc1Cl	-2%	83*	-16%	i	i	-2%
Cc1ccc(CNC(=O)c2sc3nc(-c4ccc(F)cc4)ccc3c2N)cc1	1%	96*	-4%	i	i	-6%
COc1ccc(C)cc1NC(=O)Cn1c(=O)oc2cc(S(=O)(=O)NCc3ccccc3)ccc21	0%	-1	-35%	i	i	?
O=C1Nc2ccccc2C1(c1ccc(O)cc1)c1ccc(O)cc1	.	-2	-34%	.	.	-14%
CNC(=O)c1cc(Oc2ccc(NC(=O)Nc3ccc(Cl)c(C(F)(F)F)c3)c(F)c2)ccn1	.	.	-32%	.	.	?
O=C(c1ccc(F)cc1)C1CCN(CCn2c(=O)[nH]c3ccccc3c2=O)CC1	.	82*!	-8%	.	.	-3%
CC1=C(C(=O)Nc2ccccc2Cl)C(c2cccc(O)c2)n2ncnc2N1 (stereo not given)	4%	-5	-6%	i	i	-9%
COc1cc2[nH]c(=O)n(Cc3ccc(C(=O)N4CCN(c5ccc(Cl)cc5)CC4)cc3)c(=O)c2cc1OC	0%	1	-50%	i	i	14µM*
Cc1ccc(-c2c(C)n3c4c(=O)n(C)c(=O)n(C)c4nc3n2CCCO)cc1	4%	60*	-62%	i	i	10µM*
COc1ccc(CNc2nc(-c3ccco3)nn2C(=O)c2ccccc2C)cc1	2%	-17	8.9µM*	i	i	16%
CC1COC2(CCN(c3nc(=O)c4cc(C(F)(F)F)cc([N+](=O)[O-])c4s3)CC2)O1 (stereo not given)	.	.	?	.	.	12%
CC(C)=CCCC(C)=CCCC(C)=CCSc1ccccc1C(=O)O	.	.	-30%	.	.	?
O=S(=O)(Nc1ccc2nc(-c3ccc(F)cc3)oc2c1)c1ccccc1	6%	?	5%	i	i	7%
COc1ccc(NC(=O)c2noc3c2CCCC3)cc1Cl	2%	85*	?	i	i	65%
COC(=O)N[C@H](C(=O)N1CCC[C@@H]1c1ncc(-c2ccc(-c3ccc(-c4cnc([C@@H]5CCCN5C(=O)[C@@H](NC(=O)OC)C(C)C)[nH]4)cc3)cc2)[nH]1)C(C)C	.	.	-17%	.	.	-15%
CCC(C)NC(=O)c1sc2nc(C)c(C(=O)Nc3ccc(Cl)cc3)c(-c3ccc(Br)cc3)c2c1N (stereo not given)	7%	8	-30%	i	i	-23%
O=C(CN1CCN(Cc2ccc(F)cc2Cl)C1=O)NCCc1ccc(Cl)cc1	3%	44	-5%	i	i	-11%
CCc1cccc(CC)c1NC(=O)N1Cc2[nH]nc(NC(=O)c3ccc(N4CCN(C)CC4)cc3)c2C1	.	.	-16%	.	.	1%
SMILES	GALK inh	GPR32 ag	HTT-AS act	PTAP-TSG101 blk	B2AR arrestin ag	HTT prom inh
CCOc1ccc(-c2nc(CSCC(=O)N3CCN(c4cccc(C(F)(F)F)c4)CC3)c(C)o2)cc1	3%	-25	-52%	i	i	16µM*
NC(=O)Nc1cc(-c2cccc(F)c2)sc1C(=O)N[C@H]1CCCNC1	.	.	-32%	.	.	?
Cc1c(Cl)cccc1NC(=O)c1cc(-c2cccs2)on1	-1%	91*	11%	i	i	-16%[11.5 µM]
CC1Cc2cc(S(=O)(=O)NCc3ccccc3Cl)ccc2N1C(=O)C1CCC1 (stereo not given)	2%	20	-80%	i	i	28µM*
NNc1nncc2ccccc12	.	27	7.7µM*	.	.	20%
CN(C)S(=O)(=O)N(CC(=O)NCCSc1ccc(Cl)cc1)c1ccccc1	0%	70*	-19%	i	i	-17%
Cc1cnc(Nc2ccc(CN3CCOCC3)cc2)nc1Nc1cccc(S(=O)(=O)NC(C)(C)C)c1	.	.	-45%	.	.	-22%
CC(=O)Nc1ccc(NS(=O)(=O)c2cc(Br)cc3c2N(C(=O)C2CC2)CC3)cc1	7%	17	-21%	i	i	-13%
COc1ccc(NS(=O)(=O)c2cc(Br)cc3c2N(C(=O)C2CC2)CC3)cc1OC	2%	17	-44%	i	i	5.6µM*
Cc1cccc(N2CCN(C(=O)C3CCN(c4ncnc5c4nc4n5CCCCC4)CC3)CC2C)c1 (stereo not given)	1%	12	-76%	i	i	25µM*
Clc1ccccc1-c1nc(-c2ccncc2)no1	.	45	?	.	.	30%
CC(C)NC(=O)C1CCN(C(=O)c2cc3sccc3n2Cc2ccc(Cl)cc2)CC1	1%	8	-60%	i	i	8.9µM*
Cc1ccc(Cl)cc1-n1ncc2c(NC3CCCCC3)ncnc21	-6%	68*	-12%	i	i	?
CN(C)S(=O)(=O)N(CC(=O)NCCSc1ccccc1)c1ccccc1	0%	2	-17%	i	i	-14%
COc1ccc(OC)c(NC(=O)c2noc3c2CCCC3)c1	2%	-24	29%	i	i	30%
CC(C)COc1ccc(C(=O)Nc2onc3c2CCCC3)cc1	4%	114*	-17%	i	i	0%
COc1cccc(C(=O)Nc2ccc(-c3nc4ccc(C)cc4s3)cc2)c1OC	4%	-1	-3%	i	i	1%
Cc1ccc(NC(=O)c2cc(-c3cccs3)on2)cc1C	-1%	24	8.9µM*	i	i	63%
